Laboratory results taken from PubChem BioAssay (NCATS).
Calls of active or inactive are those of the source. Calls follow the shape of the dose curve; as a rule, active = well fitted inhibition curve with a large enough effect; inconclusive = small, poorly fitted or top-dose-only effect; inactive = flat fitted curve, though single readings scatter.

test system: Nanoluciferase (engineered Oplophorus gracilirostris luciferase); experiment: Primary Nanoluciferase (NLuc) qHTS assay for identification of artifact compounds. (AID 1845222); conditions: NLuc-conditioned medium, Nano-Glo luminescence, 5 min; series mostly up to 54.1 µM; activity, negative = inhibition: at the top concentration;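 also: 0% = DMSO and -100% = no enzyme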
Outline: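 Luminescence from secreted NLuc (filtered, 1:55-diluted S16 cell medium) read 5 min after Nano-Glo substrate; compounds preincubated 15 min, RT. Hill fits of inhibition normalized to DMSO and no-enzyme.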

| SMILES | activity, negative = inhibition |
| --- | --- |
| Cn1ncnc1COc1nn2c(-c3c(F)cccc3F)nnc2cc1C1CCC1 | -0.003% (inactive) |
| CC(C)[C@@H](CN1CC[C@@](C)(c2cccc(O)c2)[C@@H](C)C1)NC(=O)[C@H]1Cc2ccc(O)cc2CN1 | 0.615% (inactive) |
| COC(=O)C12C(=O)C(C)(O)C(=O)C1(C)C(C)=CC1C34CCC(OC3=O)C(C)(CO)C4CCC12C (configuration not stated) | 0.681% [at 25.7 µM] (inactive) |
| C=C(C)[C@H]1O[C@H]2CC[C@@]3(C)[C@@](O)(CC[C@H]4[C@@H]5OC(C)(C)[C@H]6C[C@@H]7C(=C)Cc8c(Cl)cc9[nH]c(c5c9c8[C@@]76O)[C@@]43C)[C@]23O[C@@H]3[C@H]1O | 0% [at 25.7 µM] (inactive) |
| C=C[C@H]1CN2CC[C@H]1C[C@@H]2[C@@H](O)c1ccnc2ccccc12 | -1.21% (inactive) |
| Clc1ccc(OCC2=NCCN2)cc1Cl | -2.67% (inactive) |
| CC(C)(C)c1cc(C(C)(C)C)c2c(c1)C(O)(C(F)(F)F)C(=O)O2 (configuration not stated) | 1.01% (inactive) |
| CCOc1ccccc1-n1c(C(C)N2CCN(C(=O)COc3ccc(Cl)cc3)CC2)nc2ccccc2c1=O (configuration not stated) | 0% (inactive) |
| CC[C@H]1CN2CC[C@H]1C[C@H]2[C@H](O)c1ccnc2ccc(OC)cc12 | 2.71% (inactive) |
| COC1CC(OC2CCC3(C=O)C(CCC4C3CCC3(C)C(C5=CC(=O)OC5)CCC43O)C2)OC(C)C1OC1OC(CO)C(O)C(O)C1O (configuration not stated) | 1.11% [at 25.7 µM] (inactive) |
| CC(=O)OC1CC(O)C2(C)C(CC(OC(C)=O)C3(C)C2CCC2(C)C(c4ccoc4)C(=O)C4OC423)C1(C)C (configuration not stated) | 2.76% [at 25.7 µM] (inactive) |
| CC1=C2C[C@H]3[C@@H](CC=C4C[C@@H](O)CC[C@@]43C)[C@@H]2CC[C@]12O[C@@H]1C[C@H](C)CN[C@H]1[C@H]2C | 4.01% (inactive) |
